Test results reported in PubChem BioAssay.
Active and inactive are the calls of the source.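 The calls were made as follows, unless noted: active = fluorescence slope after compound addition differing from the mean of all screened samples at 99.7% confidence, in either direction; inactive = the rest.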

Legend:
[1] = inhibitors of TNFa-induced NFkB p65 translocation, primary screen, imaging, HUVEC, MLSMR starter and 10KST1 sets (AID 438;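 active = inhibition above 20% together with a positive visual image hit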;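 also: compound added about 3h40 before a 20 min TNFalpha stimulation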;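 as to inhibition: signal is the nuclear over cytoplasmic p65 intensity ratio per well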); details: HUVEC TNFa-induced p65 nuclear translocation; cell count: measured here: nuclei count (cytotoxicity indicator), at 2.08 µM; inhibition: at 2 µM, stronger effect = higher value, 0% TNFa-plus-vehicle, 100% no-TNFa wells
[2] = reduction of polyQ htt aggregates in cells – imaging, exon1htt(103Q)mCFP cells, high-content imaging, primary screen (AID 483;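 active = visual image review flags a hit and inhibition of aggregation exceeds 20%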;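 also: compound exposure lasted 3 days before fixation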;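 as to nuclei count: percent of the per-plate median nuclei count of sample wells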); details: exon1htt(103Q)mCFP cell line, aggregate imaging, at 2 µM; inhibition of aggregation: stronger effect = higher value; nuclei count: measured here: cell count, toxicity
[3] = endothelial E-selectin expression blockers – imaging, HUVEC, immunofluorescence, MLSMR starter and 10KST1 sets, primary screen (AID 487;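 active = visually confirmed hit in the image check and inhibition above 20%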;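 as to inhibition: signal is fraction of cell area covered by stained E-selectin grains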;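 as to nuclei count: 100% = median nuclei count of all wells on the same plate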); details: HUVEC TNFalpha-induced E-selectin immunofluorescence imaging, at 2 µM; inhibition: stronger effect = higher value; nuclei count: measured here: cell number, toxicity
[4] = target: Voltage-gated potassium channel subunit beta-2 (Rattus norvegicus) (UniProt P62483); assay: inhibitors of rat Kvbeta2 reductase activity – biochemical, NADPH fluorescence, primary screen (AID 622;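 active = fluorescence slope higher than the sample average by over 3 SD, cut at about -0.22 in these data, passing the limit was not always enough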;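 also: slope of raw intensity against log time taken from 70 to 1610 s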); details: recombinant KvBeta, 4-cyanobenzaldehyde reduction, at 10 µM, stronger effect = higher value
[5] = target: Voltage-gated potassium channel subunit beta-2 (Rattus norvegicus) (UniProt P62483); assay: enhancers of rat Kvbeta2 NADPH turnover – biochemical, NADPH fluorescence, primary screen (AID 623;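 active = NADPH fluorescence slope more negative than the mean of all samples by about 3 SD, 99.7% confidence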;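 also: fluorescence intensity change per second fitted from 20 to 320 s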); details: Recombinant KvBeta, NADPH fluorescence decrease slope, 10 min; at 10 µM; stronger effect = lower value
[6] = target: Alpha-2C adrenergic receptor (Homo sapiens) (UniProt P18825); assay: compounds altering alpha2C-coupled GIRK flux – cell-based, HEK293 alpha2C/GIRK1/2, thallium flux, primary screen (AID 624); details: thallium flux BTC fluorescence, at 10 µM, actives lie on both sides;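 also: slope of fluorescence ratio to pre-addition baseline per second over 15 to 24 s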
[7] = blockers of RIG-like receptor reporter activation – cell-based, Sendai virus stimulus, luciferase, 10K MLSCN set, TLR/RLR signaling modifier project, primary screen (AID 602276;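 active = inhibition at or above 50% at 10 µM; inactive = inhibition below 50%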;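 also: firefly luciferase from ISG56 promoter only with Renilla not read in this screen; 0% = Sendai virus plus DMSO and 100% = medium plus DMSO without virus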); details: HEK293 RL24 IRF3 luciferase reporter, at 10 µM, stronger effect = higher value
[8] = TLR3 IRF3 reporter activation blockers – cell-based, poly I:C stimulus, luciferase, 10K MLSCN set, primary screen (AID 602277;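 active = inhibition of the reporter signal at or above 50%; inactive = inhibition below 50%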); details: HEK293-TLR3 RL24 IRF3 luciferase reporter, at 10 µM, stronger effect = higher value

Alpha-2C adrenergic receptor (Homo sapiens), sequence (P18825 whole entry, looked up): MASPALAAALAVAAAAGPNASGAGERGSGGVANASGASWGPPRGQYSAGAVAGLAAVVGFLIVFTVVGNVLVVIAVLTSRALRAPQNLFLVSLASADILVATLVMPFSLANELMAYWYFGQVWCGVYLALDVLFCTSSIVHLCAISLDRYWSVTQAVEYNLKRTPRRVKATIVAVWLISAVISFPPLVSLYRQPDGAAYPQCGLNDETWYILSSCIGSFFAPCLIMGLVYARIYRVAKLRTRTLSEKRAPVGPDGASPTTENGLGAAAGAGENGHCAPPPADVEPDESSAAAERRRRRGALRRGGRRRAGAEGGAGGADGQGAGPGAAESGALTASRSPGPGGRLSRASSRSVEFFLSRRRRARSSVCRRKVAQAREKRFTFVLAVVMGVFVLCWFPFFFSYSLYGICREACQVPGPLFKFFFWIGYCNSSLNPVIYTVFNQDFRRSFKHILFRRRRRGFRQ
Voltage-gated potassium channel subunit beta-2 (Rattus norvegicus), sequence (P62483 whole entry, looked up): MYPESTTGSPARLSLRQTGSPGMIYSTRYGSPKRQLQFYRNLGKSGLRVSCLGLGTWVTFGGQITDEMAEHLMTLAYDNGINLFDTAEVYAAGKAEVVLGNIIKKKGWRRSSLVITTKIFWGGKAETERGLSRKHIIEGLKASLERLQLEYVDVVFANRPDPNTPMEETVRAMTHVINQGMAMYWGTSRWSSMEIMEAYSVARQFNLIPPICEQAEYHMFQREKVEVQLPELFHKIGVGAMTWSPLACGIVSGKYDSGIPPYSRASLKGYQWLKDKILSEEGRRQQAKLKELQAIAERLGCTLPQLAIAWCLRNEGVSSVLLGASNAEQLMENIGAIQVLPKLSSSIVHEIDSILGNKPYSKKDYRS

Compound | cell count [1] | inhibition [1] | inhibition of aggregation [2] | nuclei count [2] [%] | inhibition [3] | nuclei count [3] [%] | fluorescence slope [4] | NADPH fluorescence slope [5] | slope [6] | inhibition [7] | inhibition [8]
Cc1cc(C(=O)NCCCN2CCN(C3CCCCC3)CC2)n(-c2ccccc2)n1 | 685 | -2.2% (inactive) | -2.4% (inactive) | 101 | -70.3% (inactive) | 114 | -0.588 (inactive) | -2.7e-05 (inactive) | 0.00679 (inactive) | -18.1% (inactive) | 17.8% (inactive)
COC(=O)c1ccc(NC(=O)CN2CCN(c3ccc(Cl)cc3)CC2)cc1 | 355 | -11.2% (inactive) | 12.9% (inactive) | 101 | 8.1% (inactive) | 91.5 | -0.571 (inactive) | 1.7e-05 (inactive) | 0.00455 (inactive) | 20.2% (inactive) | 21.5% (inactive)
COc1ccc(-n2c(Cc3cccn3C)nnc2SCC(N)=O)cc1 | 531 | -4.4% (inactive) | 6.6% (inactive) | 63.8 | 1.4% (inactive) | 99.3 | -0.59 (inactive) | -3.3e-05 (inactive) | 0.00644 (inactive) | 17.9% (inactive) | 27.2% (inactive)
CCCOC(=O)c1[nH]c2c(c1C)C(=O)CC(c1cc(OC)c(OC)c(OC)c1)C2 (stereo not drawn) | 803 | 1.2% (inactive) | 2.2% (inactive) | 114 | -90.3% (inactive) | 118 | -0.567 (inactive) | -2.6e-05 (inactive) | 0.00599 (inactive) | 0.863% (inactive) | -18.2% (inactive)
COc1ccc(OCCCC(=O)Nc2nncs2)cc1 | 296 | 22.6% (inactive) | 12.8% (inactive) | 95.6 | -32.3% (inactive) | 102 | -0.294 (inactive) | -3.4e-05 (inactive) | 0.00603 (inactive) | -0.71% (inactive) | 5.99% (inactive)
CCOC(=O)C1=C(C)N=c2s/c(=C\c3cccn3C)c(=O)n2C1c1cccc(OC)c1OC (stereo not drawn) | 342 | 4.5% (inactive) | 0.2% (inactive) | 98.8 | -38% (inactive) | 102 | -0.419 (inactive) | -8.6e-05 (inactive) | 0.0038 (inactive) | 15.4% (inactive) | 25.1% (inactive)
CCOc1ccc(S(=O)(=O)NCC2CCCO2)c2cccnc12 (stereo not drawn) | 365 | -1.7% (inactive) | -30.7% (inactive) | 104 | 36.8% (inactive) | 105 | -0.497 (inactive) | 8e-05 (inactive) | 0.00707 (inactive) | 17.5% (inactive) | 21.3% (inactive)
Cc1cccc2cc(COC(=O)C(C)(C)C)c(=O)[nH]c12 | 364 | 5.1% (inactive) | 2.3% (inactive) | 102 | 14.2% (inactive) | 89.1 | -0.471 (inactive) | 3.7e-06 (inactive) | 0.0027 (inactive) | 10.9% (inactive) | 22.5% (inactive)
COc1ccccc1N(CN1CCCC1=O)C(=O)c1c(F)cccc1Cl | 370 | -0.3% (inactive) | 9.3% (inactive) | 84.8 | -15.4% (inactive) | 91.8 | -0.477 (inactive) | -3.8e-05 (inactive) | 0.0058 (inactive) | 12.3% (inactive) | 4.03% (inactive)
Cn1c(=O)n(CCN2CCOCC2)c(=O)c2c1nc1n2CCN1c1ccccc1 | 362 | 14% (inactive) | 27.9% (inactive) | 98.5 | -33.7% (inactive) | 132 | -0.564 (inactive) | 2.6e-05 (inactive) | 0.00592 (inactive) | -6.67% (inactive) | 3.62% (inactive)
Cc1ccc(N(C(C)C(=O)Nc2ccc(S(=O)(=O)N3CCOCC3)cc2)S(C)(=O)=O)cc1 (stereo not drawn) | 522 | -7.3% (inactive) | 23.8% (inactive) | 68.3 | -0.3% (inactive) | 92.3 | -0.518 (inactive) | -1.3e-05 (inactive) | 0.00486 (inactive) | 5.72% (inactive) | 10.8% (inactive)
COc1cc(C)c(-c2cc(C(=O)O)c(C)o2)cc1C(C)C | 451 | -7.7% (inactive) | -1.5% (inactive) | 95.9 | -99% (inactive) | 130 | -0.416 (inactive) | 6.3e-06 (inactive) | 0.00528 (inactive) | 12.3% (inactive) | 17.2% (inactive)
CCN1CCCC1CN=Cc1c(O)n(-c2ccccc2)c(=O)c2ccccc12 (stereo not drawn) | 609 | -0.3% (inactive) | -8.1% (inactive) | 109 | -12.1% (inactive) | 97.6 | -0.598 (inactive) | -2e-05 (inactive) | 0.00513 (inactive) | -6.81% (inactive) | 16.9% (inactive)
COc1cc(C2N3CC4(C)CN2CC(C)(C3)C4)ccc1O (stereo not drawn) | 309 | -4.3% (inactive) | 15.8% (inactive) | 74.7 | -33.6% (inactive) | 100 | -0.345 (inactive) | -5.2e-07 (inactive) | 0.0063 (inactive) | 0.715% (inactive) | 25.8% (inactive)
CCCc1nc(NCc2ccncc2)c2nnn(Cc3ccccc3F)c2n1 | 711 | -6.1% (inactive) | -40.7% (inactive) | 116 | -57% (inactive) | 120 | -0.507 (inactive) | -0.000136 (inactive) | 0.00544 (inactive) | 9.12% (inactive) | 19.1% (inactive)
COc1ccc(-c2noc(CCCC(=O)O)n2)cc1 | 696 | -7.8% (inactive) | -3.1% (inactive) | 125 | -54.3% (inactive) | 107 | -0.341 (inactive) | 1.2e-05 (inactive) | 0.00595 (inactive) | 35% (inactive) | 86.3% (active)
CC(=O)OC1c2ccccc2C(=O)N1Cc1ccccc1Cl (stereo not drawn) | 468 | -2.8% (inactive) | 34% (inactive) | 61 | -13.3% (inactive) | 106 | -0.552 (inactive) | -4.6e-05 (inactive) | 0.00651 (inactive) | 4.84% (inactive) | 27.6% (inactive)
COc1ccc(C2C(C#N)=C(N)OC3=C2C(=O)CC(C)C3)c(OC)c1OC (stereo not drawn) | 349 | 15.6% (inactive) | 5.8% (inactive) | 123 | 11.3% (inactive) | 102 | -0.479 (inactive) | 2e-05 (inactive) | 0.00381 (inactive) | -3.81% (inactive) | 19.1% (inactive)
COc1ccc(OC)c(C2C(C(=O)Nc3cccnc3)=C(C)NC3=C2C(=O)CCC3)c1 (stereo not drawn) | 353 | -7% (inactive) | 2.3% (inactive) | 103 | -64% (inactive) | 131 | -0.379 (inactive) | 2.2e-05 (inactive) | 0.00554 (inactive) | 3.04% (inactive) | 25% (inactive)
COCCNC(=O)Cn1cc2c(n1)CCCCC2 | 623 | 5.8% (inactive) | -19.8% (inactive) | 110 | -23.5% (inactive) | 98.4 | -0.529 (inactive) | -8.7e-05 (inactive) | 0.00598 (inactive) | 7.33% (inactive) | 31.3% (inactive)
CCOC(=O)c1nc2sc3c(c2c(=O)[nH]1)CCCC3 | 763 | -1.6% (inactive) | -9.6% (inactive) | 84.3 | 2.7% (inactive) | 102 | -0.0445 (active) | -1.1e-05 (inactive) | 0.0045 (inactive) | 13.1% (inactive) | 11.2% (inactive)
COc1ccc(CC(NC(C)=O)C(=O)N2CCN(C(=O)N(C(C)C)C(C)C)CC2)cc1 (stereo not drawn) | 309 | -4% (inactive) | -9.5% (inactive) | 91.9 | -29.4% (inactive) | 100 | -0.397 (inactive) | -6.6e-05 (inactive) | 0.00701 (inactive) | 4.31% (inactive) | 3.57% (inactive)
Cc1ccc(NC(=O)C2CC=CCC2C(=O)N2CCCCC2)cc1 (stereo not drawn) | 636 | -23.5% (inactive) | -67% (inactive) | 66.9 | -9.5% (inactive) | 94.3 | -0.499 (inactive) | -2.1e-05 (inactive) | 0.00665 (inactive) | -0.377% (inactive) | 26.9% (inactive)
COC(=O)c1cccc(S(=O)(=O)N2CCC(C)CC2)c1 | 326 | -10.3% (inactive) | 11.2% (inactive) | 95.5 | -70.6% (inactive) | 93 | -0.547 (inactive) | 5.2e-05 (inactive) | 0.00519 (inactive) | 0.114% (inactive) | -2.56% (inactive)
CCc1nnc2c3cnn(-c4ccccc4)c3ncn12 | 402 | -2.9% (inactive) | -11.8% (inactive) | 103 | -25.5% (inactive) | 125 | -0.616 (inactive) | 7.6e-06 (inactive) | 0.00633 (inactive) | -19% (inactive) | -77% (inactive)
CCN1CCN(C(c2ccc(F)cc2)c2nnnn2Cc2cccs2)CC1 (stereo not drawn) | 605 | -8.6% (inactive) | 1.9% (inactive) | 48.7 | -35.5% (inactive) | 96.1 | -0.339 (inactive) | 1.5e-05 (inactive) | 0.00582 (inactive) | 4.23% (inactive) | 21.4% (inactive)
O=C(CSc1nnc(CNC(=O)c2cccs2)o1)NC1CCCC1 | 613 | -14.4% (inactive) | 10.3% (inactive) | 93.1 | -2.3% (inactive) | 123 | -0.318 (inactive) | -5e-05 (inactive) | 0.00569 (inactive) | 16.7% (inactive) | 12.5% (inactive)
Cc1nc2ccc(S(=O)(=O)NC(C(=O)Nc3nccs3)C(C)C)cc2s1 (stereo not drawn) | 549 | -6.2% (inactive) | -4.4% (inactive) | 95.9 | -17.1% (inactive) | 120 | -0.589 (inactive) | -2.2e-05 (inactive) | 0.00646 (inactive) | 13.6% (inactive) | 30.5% (inactive)
